In PubChem BioAssay (Tox21):
Results filed as inconclusive are left out. Activity calls are given as the source filed them. Unless noted, the call rests on the fitted dose curve; in most records, active means well fitted curve in the direction sought with a large enough effect in the repeat runs; inconclusive means weak or mixed curves; inactive means no such curve, though single readings can be large; an effect the other way counts as inactive or inconclusive.

Assays:
[1] = qHTS assay to identify small molecule antagonists of the thyroid receptor (TR) signaling pathway - cell viability counter screen (AID 743064); further: nearly all actives have a fitted effect of over 50% in size; further: potency means the concentration at half of the fitted maximal effect
Method in brief: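 GH3.TRE-Luc cells, 4 h pre-plating; cpd + T3 1 nM final; 37 °C 23.5 h; CellTiter-Fluor 30 min; fluorescence read.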

[2] = target: Estrogen receptor (Homo sapiens) (UniProt P03372); assay: qHTS assay to identify small molecule antagonists of the estrogen receptor alpha (ER-alpha) signaling pathway (AID 743069; active means well fitted curve in the direction sought with a large enough effect in the signal ratio in the repeat runs, not every such curve was filed as active; the % refers to the signal ratio)
Method in brief: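 Beta-lactamase FRET fluorescence is read after 2 hr at room temperature with LiveBLAzer B/G substrate. Before that, ER-alpha-bla HEK293 cells sit 4 hr after plating, then receive compound plus 17beta-estradiol and incubate 18 hr at 37C.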

[3] = qHTS assay to identify small molecule antagonists of the estrogen receptor alpha (ER-alpha) signaling pathway - cell viability counter screen (AID 743074; calls by dose curve;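 further: HEK293 cells carrying ER-alpha-UAS-bla reporter stimulated with 17beta-estradiol; nearly all actives have a fitted effect of over 45% in size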)
[4] = target: Estrogen receptor (Homo sapiens) (UniProt P03372); assay: qHTS assay to identify small molecule agonists of the estrogen receptor alpha (ER-alpha) signaling pathway (AID 743075; calls by dose curve;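 further: HEK293 GripTite cells with ER-alpha and UAS-driven beta-lactamase reporter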)
[5] = target: Estrogen receptor (Homo sapiens) (UniProt P03372); assay: qHTS assay to identify small molecule agonists of the estrogen receptor alpha (ER-alpha) signaling pathway using the BG1 cell line (AID 743079); conditions: BG1Luc4E2 cells, ERE-luciferase agonist, 22 h; further: nearly all actives have a fitted effect of over 20% in size
[6] = qHTS assay to identify small molecule antagonists of the estrogen receptor alpha (ER-alpha) signaling pathway using the BG1 cell line (AID 743080; calls by dose curve;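 further: BG1 cells stimulated with 17beta-estradiol alongside compound; nearly all actives have a fitted effect of over 25% in size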; further: potency means the concentration at half of the fitted maximal effect)
Method in brief: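 Endogenous full-length ER-alpha in BG1-Luc-4E2 cells drives a stably integrated 4×ERE luciferase gene; compounds were tested against 17beta-estradiol over 21.5 h, with luminescence and multiplexed viability fluorescence recorded.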

[7] = qHTS assay to identify small molecule antagonists of the estrogen receptor alpha (ER-alpha) signaling pathway using the BG1 cell line - cell viability counter screen (AID 743081);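 further: compound given together with 17beta-estradiol as the ER stimulus; nearly all actives have a fitted effect of over 45% in size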
Aromatase (Homo sapiens) = Aromatase (Homo sapiens) (UniProt P11511); assay: qHTS assay to identify aromatase inhibitors (AID 743083); further: nearly all actives have a fitted effect of over 55% in size
[8] = qHTS assay to identify aromatase inhibitors - cell viability counter screen (AID 743084);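 further: cells stimulated with testosterone during compound exposure; nearly all actives have a fitted effect of over 55% in size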
[9] = target: Aryl hydrocarbon receptor (Homo sapiens) (UniProt P35869); assay: qHTS assay to identify small molecule that activate the aryl hydrocarbon receptor (AhR) signaling pathway (AID 743085);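 further: HG2L7.5c1 human HepG2 liver cells with stably integrated DRE-driven firefly reporter; nearly all actives have a fitted effect of over 15% in size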
Method in brief: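 Luminescence read-out: ONE-Glo reagent, 30 min at room temperature, in HG2L7.5c1 HepG2 reporter cells treated 24 h at 37C. Viability was measured beforehand by CellTiter-Fluor fluorescence after 30 min at 37C.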

[10] = qHTS assay to identify small molecule that activate the aryl hydrocarbon receptor (AhR) signaling pathway - cell viability counter screen (AID 743086);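 further: HepG2 liver cells carrying the AhR DRE luciferase reporter; nearly all actives have a fitted effect of over 45% in size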
Method in brief: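 HepG2-AhR-luc (HG2L7.5c1) cells, 4000/well, treated 24 h at 37 C with compound; viability measured as CellTiter-Fluor fluorescence after 30 min in the same wells as the luciferase read.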

[11] = target: Peroxisome proliferator-activated receptor gamma (Homo sapiens) (UniProt P37231); assay: qHTS assay to identify small molecule agonists of the peroxisome proliferator-activated receptor gamma (PPARg) signaling pathway (AID 743094; active means well fitted activation curve with a large enough effect in the signal ratio in the repeat runs, not every such curve was filed as active; the % refers to the signal ratio)
Method in brief: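 Cell-based bla reporter, HEK293H background, PPARg-driven UAS. Pre-incubation 5 h, 37C, 5% CO2. Compound 17 h, 37C. Substrate 1 h RT; fluorescence.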

[12] = qHTS assay to identify small molecule antagonists of the peroxisome proliferator-activated receptor gamma (PPARg) signaling pathway - cell viability counter screen (AID 743194); conditions: Potency: co-treated with 50 nM rosiglitazone; further: nearly all actives have a fitted effect of over 55% in size
Method in brief: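 Cytotoxicity counter screen in PPARg-bla HEK293H cells, same wells as reporter assay. Compounds plus 50 nM rosiglitazone (final) for 17 h at 37 C, then viability read by CellTiter-Glo luminescence.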

[13] = qHTS assay for small molecule agonists of the antioxidant response element (ARE) signaling pathway (AID 743202; active means well fitted activation curve with a large enough effect in the signal ratio in the repeat runs, not every such curve was filed as active; the % refers to the signal ratio; further: potency means the concentration at half of the fitted maximal effect)
Method in brief: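 HepG2 ARE-bla reporter line, 2,000 cells/well; 5 h preincubation 37 C/5% CO2; compound (DMSO) 16 h 37 C; B/G FRET substrate 2 h RT; fluorescence intensity.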

[14] = qHTS assay for small molecule agonists of the antioxidant response element (ARE) signaling pathway - cell viability counter screen (AID 743203; calls by dose curve; further: nearly all actives have a fitted effect of over 55% in size)
Method in brief: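 Measured in the same wells as the beta-lactamase ARE reporter, this read-out is CellTiter-Glo luminescence from HepG2 ARE-bla cells given compounds for 16 hrs.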

[15] = qHTS assay for small molecule activators of the heat shock response signaling pathway - cell viability counter screen (AID 743209); further: nearly all actives have a fitted effect of over 50% in size; further: potency means the concentration at half of the fitted maximal effect
Method in brief: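 Same-well multiplex: after 2.5 h room-temperature incubation with LiveBLAzer B/G substrate and fluorescence reading, CellTiter-Glo reagent was added to HSE-bla HeLa cells that had received compound for 5 h at 37 C; luminescence read after 30 min.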

[16] = qHTS assay for small molecule activators of the heat shock response signaling pathway (AID 743210; active means well fitted activation curve with a large enough effect in the signal ratio in the repeat runs, with a control signal flat, not every such curve was filed as active; the % refers to the signal ratio;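 further: HeLa cells with beta-lactamase reporter driven by heat shock elements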)
Method in brief: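 Beta-lactamase reporter read-out: FRET substrate fluorescence after 2.5 h at RT, following 5 h compound treatment at 37 C of HeLa cells carrying HSE-driven bla reporter; quantitative HTS format.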

[17] = system: thyroid hormone receptor (rat, GH3 cells); assay: qHTS assay to identify small molecule agonists of the thyroid receptor (TR) signaling pathway (AID 743066; calls by dose curve; further: potency means the concentration at half of the fitted maximal effect)
[18] = qHTS assay to identify small molecule antagonists of the thyroid receptor (TR) signaling pathway (AID 743065); further: nearly all actives have a fitted effect of over 55% in size; further: potency means the concentration at half of the fitted maximal effect
Method in brief: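 GH3.TRE-Luc rat pituitary cells (two TREs driving luciferase) were dosed with compound, then stimulated with 1 nM T3 (final) for 23.5 h at 37 C. ONE-Glo luminescence was the read-out, with CellTiter-Fluor fluorescence as the cytotoxicity counter-screen.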

[19] = target: Peroxisome proliferator-activated receptor gamma (Homo sapiens) (UniProt P37231); assay: qHTS assay to identify small molecule antagonists of the peroxisome proliferator-activated receptor gamma (PPARg) signaling pathway (AID 743191; calls by dose curve; further: nearly all actives have a fitted effect of over 30% in size)
Method in brief: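 GeneBLAzer PPARg UAS-bla HEK293H cells, 5 h post-plating, exposed to compounds 17 h at 37C. LiveBLAzer B/G FRET substrate added for 1 h at room temperature; beta-lactamase reporter read by fluorescence intensity.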
On the % scale 0 is the no-effect control and ±100 the full control effect.

Chain of Aromatase (Homo sapiens) (P11511 whole entry, looked up): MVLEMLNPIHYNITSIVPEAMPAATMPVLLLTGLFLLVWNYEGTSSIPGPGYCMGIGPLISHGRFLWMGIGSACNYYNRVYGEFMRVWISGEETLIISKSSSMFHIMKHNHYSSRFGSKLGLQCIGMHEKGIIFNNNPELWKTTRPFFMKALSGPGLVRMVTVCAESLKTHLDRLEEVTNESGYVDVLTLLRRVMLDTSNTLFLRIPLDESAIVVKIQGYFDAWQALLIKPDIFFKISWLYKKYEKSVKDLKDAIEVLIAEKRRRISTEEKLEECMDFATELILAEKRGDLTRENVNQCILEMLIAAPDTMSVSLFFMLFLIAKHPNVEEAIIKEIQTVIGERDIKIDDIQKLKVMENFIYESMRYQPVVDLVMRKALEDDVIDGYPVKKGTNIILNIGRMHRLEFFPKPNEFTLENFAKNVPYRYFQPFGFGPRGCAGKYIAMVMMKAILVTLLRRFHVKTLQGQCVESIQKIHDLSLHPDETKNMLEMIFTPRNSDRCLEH
Chain of Estrogen receptor (Homo sapiens) (P03372 whole entry, looked up): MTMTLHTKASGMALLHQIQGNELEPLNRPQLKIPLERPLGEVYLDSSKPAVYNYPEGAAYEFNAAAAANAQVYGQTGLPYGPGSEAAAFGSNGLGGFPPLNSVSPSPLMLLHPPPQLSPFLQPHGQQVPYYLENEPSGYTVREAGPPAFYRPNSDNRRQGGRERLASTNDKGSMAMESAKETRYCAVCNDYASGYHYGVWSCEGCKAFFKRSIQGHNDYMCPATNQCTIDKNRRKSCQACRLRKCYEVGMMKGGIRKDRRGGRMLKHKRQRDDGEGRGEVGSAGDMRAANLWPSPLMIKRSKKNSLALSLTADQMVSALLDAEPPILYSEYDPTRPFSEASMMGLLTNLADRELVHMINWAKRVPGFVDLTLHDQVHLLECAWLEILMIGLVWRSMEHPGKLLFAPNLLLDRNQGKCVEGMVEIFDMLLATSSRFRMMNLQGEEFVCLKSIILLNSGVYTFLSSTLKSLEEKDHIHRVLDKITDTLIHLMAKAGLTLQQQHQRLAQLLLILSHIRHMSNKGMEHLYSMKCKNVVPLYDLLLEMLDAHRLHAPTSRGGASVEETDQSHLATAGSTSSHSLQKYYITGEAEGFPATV
Chain of Peroxisome proliferator-activated receptor gamma (Homo sapiens) (P37231 whole entry, looked up): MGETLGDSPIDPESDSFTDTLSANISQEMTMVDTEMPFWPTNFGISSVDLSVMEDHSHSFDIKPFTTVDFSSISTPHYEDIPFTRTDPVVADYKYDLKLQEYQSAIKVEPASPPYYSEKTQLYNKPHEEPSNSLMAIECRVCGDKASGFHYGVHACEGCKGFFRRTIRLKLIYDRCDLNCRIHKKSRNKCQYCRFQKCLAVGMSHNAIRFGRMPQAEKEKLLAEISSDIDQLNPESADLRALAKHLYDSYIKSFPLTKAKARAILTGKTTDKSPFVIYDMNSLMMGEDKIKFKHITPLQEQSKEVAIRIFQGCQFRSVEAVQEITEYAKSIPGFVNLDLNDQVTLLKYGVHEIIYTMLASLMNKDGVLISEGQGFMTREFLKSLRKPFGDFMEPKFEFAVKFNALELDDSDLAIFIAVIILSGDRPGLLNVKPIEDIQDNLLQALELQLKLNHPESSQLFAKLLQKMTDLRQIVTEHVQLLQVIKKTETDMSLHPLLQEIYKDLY
Chain of Aryl hydrocarbon receptor (Homo sapiens) (P35869 whole entry, looked up): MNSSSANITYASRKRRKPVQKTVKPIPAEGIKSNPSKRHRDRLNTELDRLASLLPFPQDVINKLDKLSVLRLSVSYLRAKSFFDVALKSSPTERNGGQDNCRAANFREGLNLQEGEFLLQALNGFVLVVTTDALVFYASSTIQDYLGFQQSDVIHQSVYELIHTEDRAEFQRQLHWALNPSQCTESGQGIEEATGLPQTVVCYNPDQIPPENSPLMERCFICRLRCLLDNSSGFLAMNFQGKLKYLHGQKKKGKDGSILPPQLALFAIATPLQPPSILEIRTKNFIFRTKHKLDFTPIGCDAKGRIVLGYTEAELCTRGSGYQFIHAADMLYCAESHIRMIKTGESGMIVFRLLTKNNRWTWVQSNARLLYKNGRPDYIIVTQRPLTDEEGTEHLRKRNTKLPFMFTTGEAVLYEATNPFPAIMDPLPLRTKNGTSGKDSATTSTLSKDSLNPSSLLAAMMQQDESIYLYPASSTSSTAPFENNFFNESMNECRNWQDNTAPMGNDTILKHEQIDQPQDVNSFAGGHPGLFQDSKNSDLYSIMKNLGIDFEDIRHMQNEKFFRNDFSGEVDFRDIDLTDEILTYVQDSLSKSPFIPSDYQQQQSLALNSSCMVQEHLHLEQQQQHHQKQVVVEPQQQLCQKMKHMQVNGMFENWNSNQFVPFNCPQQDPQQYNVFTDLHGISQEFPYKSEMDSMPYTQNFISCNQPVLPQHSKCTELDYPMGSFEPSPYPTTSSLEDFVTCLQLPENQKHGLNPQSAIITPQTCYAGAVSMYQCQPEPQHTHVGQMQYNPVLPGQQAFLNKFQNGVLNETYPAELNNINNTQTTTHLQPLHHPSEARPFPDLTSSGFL

COC(=O)C1=CCCN(C)C1
inactive: Potency [1] | Potency [2] | outcome [3] | Potency [4] | activation ([5]; at 70.3 µM (top of the series)) 0.989% | Potency [6] | Potency [7] | Potency (Aromatase (Homo sapiens)) | Potency [8] | Potency [9] | outcome [10] | outcome [11] | Potency [12] | Potency [13] | Potency [14] | Potency [15] | outcome [16]

CC1(C)COP(Oc2ccccc2)OC1
active: Potency [17] 54.5 µM
inactive: Potency [1] | outcome [3] | Potency [7] | Potency (Aromatase (Homo sapiens)) | Potency [8] | Potency [9] | outcome [10] | Potency [14] | Potency [15] | outcome [16]

CCNc1nc(NC(C)C)nc(OC)n1
inactive: Potency [1] | Potency [17] | outcome [3] | Potency [7] | Potency (Aromatase (Homo sapiens)) | outcome [10] | outcome [11] | Potency [12] | Potency [14] | outcome [16]

c1cc[c]([Hg][c]2ccccc2)cc1
active: Potency [18] 3.06 µM
inactive: Potency [17] | Potency [2] | outcome [3] | Potency [4] | Potency [7] | Potency (Aromatase (Homo sapiens)) | Potency [8] | outcome [10] | outcome [11] | Potency [15]

CCS(=O)(=O)CCSP(=O)(OC)OC
inactive: Potency [1] | Potency [17] | outcome [3] | Potency [7] | Potency (Aromatase (Homo sapiens)) | Potency [8] | Potency [9] | outcome [10] | Potency [12] | Potency [14] | Potency [15] | outcome [16]

CNCC(=O)c1ccc(O)c(O)c1
inactive: Potency [1] | Potency [17] | Potency [4] | activation ([5]; at 70.3 µM (top of the series)) -0.0937% | Potency [6] | Potency (Aromatase (Homo sapiens)) | Potency [8] | Potency [9] | outcome [10] | outcome [11] | Potency [19] | Potency [12] | Potency [14] | Potency [15]

C=CCC1=C(C)[C@@H](OC(=O)[C@@H]2[C@@H](C=C(C)C)C2(C)C)CC1=O
inactive: outcome [3] | Potency [4] | Potency [7] | Potency [8] | Potency [9] | outcome [10] | Potency [12] | Potency [14]
active: Potency [1] 61.1 µM | Potency [6] 54.5 µM | Potency [15] 49 µM

Cc1ccccc1CO[C@@H]1C[C@@]2(C(C)C)CC[C@]1(C)O2
inactive: Potency [1] | Potency [17] | outcome [3] | Potency [7] | Potency [8] | outcome [10] | outcome [11] | Potency [19] | Potency [12] | Potency [13] | Potency [14] | Potency [15] | outcome [16]

CC(=O)CCc1ccc2c(c1)OCO2
inactive: Potency [1] | Potency [2] | outcome [3] | Potency [4] | activation ([5]; at 70.3 µM (top of the series)) 24.9% | Potency [6] | Potency [7] | Potency (Aromatase (Homo sapiens)) | Potency [8] | Potency [9] | outcome [10] | outcome [11] | Potency [12] | Potency [13] | Potency [14] | Potency [15] | outcome [16]

Nc1n[nH]c(N)n1
inactive: Potency [1] | Potency [17] | outcome [3] | Potency [7] | Potency (Aromatase (Homo sapiens)) | Potency [8] | Potency [9] | outcome [10] | outcome [11] | Potency [19] | Potency [12] | Potency [13] | Potency [14] | outcome [16]

CC(N)=S
inactive: Potency [1] | Potency [17] | outcome [3] | Potency [7] | Potency (Aromatase (Homo sapiens)) | Potency [8] | Potency [9] | outcome [10] | outcome [11] | Potency [19] | Potency [14] | Potency [15]

Nc1ccccc1Cl
inactive: Potency [18] | Potency [17] | Potency [2] | outcome [3] | Potency [4] | activation ([5]; at 70.3 µM (top of the series)) -8.6% | Potency [6] | Potency [7] | Potency (Aromatase (Homo sapiens)) | Potency [8] | Potency [9] | outcome [10] | outcome [11] | Potency [19] | Potency [12] | Potency [14] | Potency [15] | outcome [16]

O=C(Cc1ccccc1)OCc1ccccc1
inactive: Potency [1] | Potency [17] | outcome [3] | Potency [4] | activation ([5]; at 95 µM (top of the series)) 2.04% | Potency [6] | Potency [7] | Potency (Aromatase (Homo sapiens)) | Potency [8] | outcome [10] | outcome [11] | Potency [19] | Potency [13] | Potency [14] | Potency [15]

NC(=S)C(N)=S
inactive: Potency [18] | Potency [17] | outcome [3] | Potency [4] | activation ([5]; at 70.3 µM (top of the series)) -1.3% | Potency [6] | Potency [7] | Potency (Aromatase (Homo sapiens)) | Potency [8] | Potency [9] | outcome [10] | outcome [11] | Potency [19] | Potency [14] | Potency [15]

CC(Oc1ccc(Oc2ncc(C(F)(F)F)cc2Cl)cc1)C(=O)O (centres undefined)
inactive: Potency [1] | Potency [17] | outcome [3] | Potency [4] | Potency [6] | Potency [7] | Potency [8] | Potency [9] | outcome [10] | Potency [12] | Potency [14] | Potency [15] | outcome [16]

CCN(CC)c1nc(C)cc(OP(=S)(OC)OC)n1
inactive: Potency [17] | Potency [2] | outcome [3] | Potency [4] | activation ([5]; at 70.3 µM (top of the series)) 4.15% | Potency [6] | Potency [7] | Potency [8] | outcome [10] | outcome [11] | Potency [12] | Potency [14] | outcome [16]
active: Potency [18] 61.1 µM

O=C(Oc1ccc(Br)cc1)N1CCN2CCC1CC2
inactive: Potency [17] | Potency [2] | outcome [3] | Potency [4] | activation ([5]; at 70.3 µM (top of the series)) 1.03% | Potency [7] | Potency (Aromatase (Homo sapiens)) | Potency [8] | Potency [9] | outcome [10] | outcome [11] | Potency [19] | Potency [12] | Potency [14]

COc1cccc(C(=O)NN(C(=O)c2cc(C)cc(C)c2)C(C)(C)C)c1C
inactive: Potency [17] | outcome [3] | Potency (Aromatase (Homo sapiens)) | Potency [19] | Potency [12] | Potency [14] | Potency [15] | outcome [16]

CCC(=O)C(CCN(C)C)(c1ccccc1)c1ccccc1
inactive: Potency [19] | Potency [12] | Potency [13] | Potency [14] | outcome [16]

O=C1OC(CCN2CCCCC2)OC1(c1ccccc1)c1ccccc1 (centres undefined)
inactive: Potency [14]
active: Potency [13] 23.7 µM

c1ccc(N2CCNCC2)cc1
inactive: Potency [12] | Potency [13] | Potency [14] | Potency [15]

Clc1ccccc1N1CCNCC1
inactive: Potency [19] | Potency [14] | Potency [15] | outcome [16]
